Source: PubChem BioAssay AID504660 (National Center for Advancing Translational Sciences (NCATS), 2011)
In all, about 360,000 compounds went through this assay and about 3,700 (1%) were called active. This excerpt belongs to a sample that is enriched for actives. Unmarked numbers belong to inactive results. Cut-off read from the data, not from the text of the source: active = activation above about 30%; inactive = the rest.

biological target: D(1A) dopamine receptor (Homo sapiens) (UniProt P21728); assay: Allosteric Agonists of the Human D1 Dopamine Receptor: qHTS; details: HEK293 T-REx D1 cells, calcium flux, agonist mode; at 2 µM; active compounds read high; note: 0% is about no effect
Sequence (P21728 whole entry, looked up): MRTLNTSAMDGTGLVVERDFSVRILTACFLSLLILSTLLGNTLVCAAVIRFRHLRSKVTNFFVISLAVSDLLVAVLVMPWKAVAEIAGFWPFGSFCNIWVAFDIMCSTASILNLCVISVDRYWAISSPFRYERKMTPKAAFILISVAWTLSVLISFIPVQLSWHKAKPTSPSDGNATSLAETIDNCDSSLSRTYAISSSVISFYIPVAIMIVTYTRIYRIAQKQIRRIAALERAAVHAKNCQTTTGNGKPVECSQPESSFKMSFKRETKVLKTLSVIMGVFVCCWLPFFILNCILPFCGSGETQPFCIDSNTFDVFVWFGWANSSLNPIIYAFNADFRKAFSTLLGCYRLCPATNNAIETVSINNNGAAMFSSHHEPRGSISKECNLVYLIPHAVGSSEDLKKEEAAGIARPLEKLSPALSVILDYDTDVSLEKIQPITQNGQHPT
Outline: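 Agonism was scored from calcium flux recorded over 180 s (1 read/s) after pintool compound addition, following a 10-cycle baseline. Cells were inducible force-coupled HEK293 TREx D1, plated overnight at 30 C and loaded with no-wash calcium dye.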

Structure (SMILES) | activation
CC(C)c1ccc(NC(=O)Cn2c3ncccc3c(=O)n2-c2ccccc2)cc1 | 2.49%
CCCCN(CC)C(=O)c1ccc2c(c1)OCO2 | 4.54%
Cc1ccc(O)c(NC(=S)NC(=O)COc2ccc(Br)cc2)c1 | 54.2% (active)
CCc1ccc(NC(=O)CCCc2nnc3n(CCCOC)c(=O)c4sccc4n23)cc1 | 2.87%
Cc1ccc2c(=O)c(C(=O)c3cccc(Cl)c3)cn(CC(=O)NCc3ccccc3)c2n1 | 0.234%
Cc1ccc2c(=O)cc(C(=O)Nc3sc4c(c3C(=O)NCc3cccnc3)CCCC4)oc2c1 | 1.62%
COc1ccc(-c2nn3c(-c4ccc(OC)cc4)nnc3c3ccccc23)cc1 | -0.437%
Cc1ccc(NC(=O)Cc2ccc(NC(=O)N3CCCCc4ccccc43)cc2)cc1 | 4.12%
CCOC(=O)c1c(NC(=O)/C(C#N)=C/c2ccccc2)sc2c1CCC2 | 0.119%
Cc1cccc(NC(=O)c2ccc(F)c(S(=O)(=O)N(C)C3CCCCC3)c2)c1 | 0.598%
Cc1cccc2cc3c(N)c(C(=O)N4CCCc5ccccc54)sc3nc12 | 60.4% (active)
CCn1cc(C(=O)OCC(=O)Nc2cc(C)cc(C)c2)c(=O)c2ccc(C)nc21 | -2.27%
CCOc1ccc(NC(=O)Cn2cc(C(=O)c3ccc(C)cc3)c(=O)c3cc4c(cc32)OCCO4)cc1 | 4.93%
C#CC(C)(CC)NC(=O)Cn1nnc(-c2ccc(OCc3c(F)cccc3Cl)cc2)n1 (stereo unspecified) | 3.62%
CCCN(CCC)S(=O)(=O)c1ccc(C(=O)NNC(=O)c2cc(OC)c(OC)c(OC)c2)cc1 | 6.23%
CCCN(CCC)c1nc2c(C)cccn2c(=O)c1/C=C1/SC(=S)N(Cc2ccco2)C1=O | 48.8% (active)
Cc1ccc(NC(=O)NC(C)c2c(-n3cccc3)sc(C)c2C)c(C)c1 (stereo unspecified) | -1.09%
CCCN(C(=O)Cn1cc(S(=O)(=O)N2CCN(c3ccccc3F)CC2)c2ccccc2c1=O)c1cccc(C)c1 | 5.13%
COc1cccc(NC(=O)C2CCN(c3cc(C)nc4c(-c5ccc(Cl)cc5)c(C)nn34)CC2)c1 | 0.702%

Structure (SMILES) | activation
CCOc1ccc(Br)cc1CSC(=N)N | 21.9%
Cc1cccc(-n2c(SCC(N)=O)nc3c(oc4ccccc43)c2=O)c1 | -1.27%
CN(Cc1nc2ccccc2c(=O)[nH]1)Cc1cc(=O)oc2ccc3ccccc3c12 | -0.344%
CC1=C(c2ccc(C)cc2)S(=O)(=O)NC1=NCCCN1CCN(c2cc(C)ccc2C)CC1 | 6.19%
COc1ccccc1CNC(=O)c1ccc(CS(=O)c2ccccc2Cl)o1 (stereo unspecified) | 6.51%
COc1ccc(OC)c(NC(=O)CSC2=Nc3ccccc3C3=NC(CC(=O)NCCc4ccccc4)C(=O)N23)c1 (stereo unspecified) | 1.84%
O=S(=O)(c1ccc(Cl)cc1)c1nnn2c1nc(NC1CCCC1)c1sccc12 | -0.225%
Cc1ccc(S(=O)(=O)N2CCC(C(=O)Nc3cc(C)ccc3C)CC2)cc1 | 1.28%
O=C(N1CCOCC1)N1CCOCC1 | 2.44%
Cc1oc(-c2ccccc2F)nc1CN1CCC(C(=O)NCCc2ccc(Cl)cc2)CC1 | 34.8% (active)
CC(C)C(=O)Nc1nc2c(s1)CC(C(C)(C)C)CC2 (stereo unspecified) | 1.03%
COc1ccc(-n2c(C)nc3c(cnn3-c3ccc(F)cc3)c2=O)cc1 | 9.13%
CCc1cc(C(=O)c2ccc(OC)cc2)c(NC(=O)CN2CCN(C)CC2)s1 | 32.2% (active)
O=C(NCCCc1ccccc1)c1ccc2c(c1)sc1nc(-c3ccc(F)cc3)cn12 | 1.38%
CCn1c2ccccc2c2cc(CN3CCN(Cc4cccc(Cl)c4)CC3)ccc21 | 2.19%
COc1cccc(C(=O)Nc2ccc(-c3cc(C(F)(F)F)nn3-c3ccccc3)cc2)c1 | 2.16%
Cc1c(Cl)cccc1-c1ccc(CNCCCSc2nnnn2C)o1 | 68.7% (active)
CC1=C(c2ccc(Cl)cc2)S(=O)(=O)N=C1N1CCN(c2cc(C)ccc2C)CC1 | 7.7%
Nc1ccccc1Sc1cc(Cl)nnc1Cl | 0.62%

Structure (SMILES) | activation
O=C(NCc1ccc2c(c1)CCN2C(=O)c1ccccc1)Nc1cc(F)ccc1F | 2.32%
O=C(NCc1ccccc1)c1cc(-c2cccc(Cl)c2)on1 | 3.77%
Cc1ccc(NC(=O)COC(=O)CNC(=O)c2ccc(Cl)cc2Cl)cc1S(=O)(=O)N1CCOCC1 | 31.1% (active)
O=C(COc1ccccc1)OCc1cc(=O)n2nc(-c3cccs3)sc2n1 | 3.1%
Cc1cc(C)c(NC(=O)CSc2nc3nccnc3c(=O)n2CCc2c[nH]c3ccccc23)c(C)c1 | 2.34%
COC(=O)CNS(=O)(=O)c1ccc(Cc2ccc(S(=O)(=O)NCC(=O)OC)cc2)cc1 | 2.26%
COCCn1cnc2c1c(=O)n(CC(=O)NN)c(=O)n2Cc1ccccc1 | 1.04%
N=C(N)SCc1cccc2ccccc12 | 47.6% (active)
CCn1c(=O)c(=O)n(CC)c2cc(N3CCCCC3)c(NC(=O)c3cccc(F)c3)cc21 | -0.479%
Cc1ccc(OC(=O)CSc2nnc(-c3cccs3)o2)cc1 | 1.31%
CC(=O)n1c(C=Nc2ccccc2)c(O)c2ccccc21 | 52.3% (active)
CCOc1ccc(CNC(=O)Cn2cc3c(n2)-c2c(oc(C(=O)N4CCCC4)c2C)CC3)cc1 | 0.642%
COc1ccc(CCNCc2c(C(=O)O)c(C)n(Cc3cccc(C)c3)c2C)cc1OC | 1.85%
CCN(CC)c1ccc2oc(=O)c(C)nc2c1 | 192% (active)
COc1c(F)c(F)c(C(=O)O)c(Nc2ccccc2C)c1F | 1.04%
Cc1oc(-c2ccccc2)nc1Cn1c(SCc2cccc(C(F)(F)F)c2)nc2cccnc21 | 3.89%
Cc1ccc(-c2cc(N)n(Cc3cccc(Cl)c3)n2)cc1 | -0.135%
CCOC(=O)c1c(C)[nH]c(CCC(=O)Nc2ccc(OC)c(OC)c2)c1C | -0.109%
